PubChem BioAssay (EPA / NIEHS)
Inconclusive results are not listed. Activity calls are given as the source filed them. How the source made its calls, unless noted: active means hit-call score of the fitted dose curve at least 0.9, where 1 is the maximum; inactive means score below 0.9.

Key:
[1] = read-out: Intercellular Adhesion Molecule 1 (ICAM1), ICAM1 (gene 3383); test: BSK_3C_ICAM1: BioMAP Diversity Plus: 3C Assay for Intercellular Adhesion Molecule 1 (ICAM1) Biomarker Activity (AID 2283003); conditions: primary human endothelial cells (HUVEC); actives raise or lower the signal
How it was run: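 Using DMSO as baseline, bidirectional curve fitting was applied to ICAM-1 ELISA signals from HUVEC in the 3C system, measured 24 h after compound addition.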

[2] = BSK_3C_Proliferation: Cell Proliferation Assessment in the BioMAP Diversity Plus: 3C Assay (AID 2283006); conditions: primary human endothelial cells (HUVEC);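 on AC50: potency may reflect either rise or fall in cell number versus DMSO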
How it was run: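 Measured here: sulforhodamine B (0.1%) staining of TCA-fixed sub-confluent umbilical vein endothelial cultures 48 h post-dosing, absorbance 560 nm. DMSO served as negative control and baseline; both signal gain and loss were modelled.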

[3] = target: Peroxisome proliferator-activated receptor gamma (Homo sapiens) (UniProt P37231); test: ATG_PPARg_TRANS: Attagene TRANS-FACTORIAL HepG2 Assay for human Peroxisome Proliferator-activated Receptor-gamma (PPARg) (AID 2283007; active means hit-call score of the fitted dose curve at least 0.9, where 1 is the maximum)
Peroxisome proliferator-activated receptor gamma (Homo sapiens), sequence (P37231 whole entry, looked up, the tested form may be a part): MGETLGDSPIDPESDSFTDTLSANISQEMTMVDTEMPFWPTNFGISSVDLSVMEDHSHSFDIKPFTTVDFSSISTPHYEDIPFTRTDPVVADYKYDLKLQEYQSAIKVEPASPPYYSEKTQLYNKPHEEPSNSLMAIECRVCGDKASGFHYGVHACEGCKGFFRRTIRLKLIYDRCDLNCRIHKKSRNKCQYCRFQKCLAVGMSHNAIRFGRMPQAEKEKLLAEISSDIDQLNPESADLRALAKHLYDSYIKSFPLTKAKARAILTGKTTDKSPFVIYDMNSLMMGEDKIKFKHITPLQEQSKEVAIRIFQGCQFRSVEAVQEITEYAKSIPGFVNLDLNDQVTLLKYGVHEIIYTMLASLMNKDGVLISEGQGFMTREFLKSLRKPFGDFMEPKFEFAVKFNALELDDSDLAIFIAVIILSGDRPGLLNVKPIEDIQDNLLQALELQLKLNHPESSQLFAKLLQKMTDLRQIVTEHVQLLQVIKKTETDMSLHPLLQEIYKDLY
How it was run: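 Endpoint reflects upward reporter mRNA change versus DMSO controls. Setup: transiently transfected HepG2, GAL4-UAS reporters driven by chimeric NR-Gal4, 24 h incubation, RT-PCR with capillary electrophoresis read-out.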

[4] = target: Nuclear receptor subfamily 1 group I member 2 (Homo sapiens) (UniProt O75469); test: ATG_PXR_TRANS: Attagene TRANS-FACTORIAL HepG2 Assay for human Pregnane X Receptor (PXR) (AID 2283008; active means hit-call score of the fitted dose curve at least 0.9, where 1 is the maximum)
Nuclear receptor subfamily 1 group I member 2 (Homo sapiens), sequence (O75469 whole entry, looked up, the tested form may be a part): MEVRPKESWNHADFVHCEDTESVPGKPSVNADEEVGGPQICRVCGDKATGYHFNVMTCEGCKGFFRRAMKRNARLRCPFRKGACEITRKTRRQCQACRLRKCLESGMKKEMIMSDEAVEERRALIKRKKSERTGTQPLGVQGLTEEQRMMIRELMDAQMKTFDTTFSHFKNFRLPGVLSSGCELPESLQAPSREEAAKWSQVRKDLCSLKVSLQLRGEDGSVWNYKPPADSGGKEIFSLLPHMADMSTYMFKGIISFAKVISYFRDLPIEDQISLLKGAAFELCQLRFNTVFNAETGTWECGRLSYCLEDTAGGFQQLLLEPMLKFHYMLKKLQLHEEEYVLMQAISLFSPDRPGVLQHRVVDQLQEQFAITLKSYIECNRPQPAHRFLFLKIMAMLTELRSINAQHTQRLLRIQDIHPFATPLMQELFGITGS
How it was run: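 HepG2 transfected (FuGene 6) with GAL4-UAS reporter units + PXR-Gal4 chimera; dosed 24 h. Total RNA → oligo(dT) RT → PCR → 6-FAM primer extension → HpaI cut → CE. Gain-of-signal vs DMSO.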

[5] = target: human RAR-related Orphan Receptor beta (RORb), RORB (gene 6096) (UniProt Q92753); test: ATG_RORb_TRANS: Attagene TRANS-FACTORIAL HepG2 Assay for human RAR-related Orphan Receptor beta (RORb) (AID 2283010; active means hit-call score of the fitted dose curve at least 0.9, where 1 is the maximum)
human RAR-related Orphan Receptor beta (RORb), RORB (gene 6096), sequence (Q92753 whole entry, looked up, the tested form may be a part): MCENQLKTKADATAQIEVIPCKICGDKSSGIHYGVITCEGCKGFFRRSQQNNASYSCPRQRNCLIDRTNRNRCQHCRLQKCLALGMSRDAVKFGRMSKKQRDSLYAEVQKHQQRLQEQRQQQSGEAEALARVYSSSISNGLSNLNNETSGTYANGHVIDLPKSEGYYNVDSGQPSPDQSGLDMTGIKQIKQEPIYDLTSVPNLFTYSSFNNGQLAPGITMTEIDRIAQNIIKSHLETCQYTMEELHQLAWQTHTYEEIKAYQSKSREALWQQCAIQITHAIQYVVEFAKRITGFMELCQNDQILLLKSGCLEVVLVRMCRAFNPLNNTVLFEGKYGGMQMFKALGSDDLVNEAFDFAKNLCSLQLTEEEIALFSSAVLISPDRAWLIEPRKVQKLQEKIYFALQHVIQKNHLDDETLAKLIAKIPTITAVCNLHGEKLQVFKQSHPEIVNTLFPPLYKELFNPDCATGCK
How it was run: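 Multiplexed transcription-factor reporter assay: HepG2 cells transiently carrying NR-Gal4/GAL4-UAS constructs, 24 h treatment, mRNA quantified by RT-PCR plus capillary electrophoresis fluorescence; activity scored as induction over DMSO.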

[6] = target: Retinoic acid receptor RXR-alpha (Homo sapiens) (UniProt P19793); test: ATG_RXRa_TRANS: Attagene TRANS-FACTORIAL HepG2 Assay for human Retinoid X Receptor alpha (RXRa) (AID 2283012; active means hit-call score of the fitted dose curve at least 0.9, where 1 is the maximum)
Retinoic acid receptor RXR-alpha (Homo sapiens), sequence (P19793 whole entry, looked up, the tested form may be a part): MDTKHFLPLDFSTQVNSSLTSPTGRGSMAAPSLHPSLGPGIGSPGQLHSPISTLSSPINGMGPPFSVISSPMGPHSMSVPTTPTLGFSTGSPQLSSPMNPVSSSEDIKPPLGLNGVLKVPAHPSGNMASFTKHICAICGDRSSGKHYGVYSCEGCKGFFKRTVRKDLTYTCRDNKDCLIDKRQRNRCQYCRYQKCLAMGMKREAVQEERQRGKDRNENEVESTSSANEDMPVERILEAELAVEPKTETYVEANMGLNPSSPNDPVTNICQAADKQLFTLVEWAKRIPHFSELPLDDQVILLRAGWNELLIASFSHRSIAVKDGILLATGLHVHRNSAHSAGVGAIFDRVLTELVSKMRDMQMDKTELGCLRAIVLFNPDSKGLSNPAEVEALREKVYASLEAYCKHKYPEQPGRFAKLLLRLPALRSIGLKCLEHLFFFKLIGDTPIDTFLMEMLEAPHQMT
How it was run: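 Chimeric NR-GAL4 trans-activation in HepG2, 24 h treatment; reporter transcripts quantified by fluorescence on capillary electrophoresis, analysed for upward change from DMSO.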

[7] = target: human Retinoid X Receptor beta (RXRb), RXRB (gene 6257) (UniProt P28702); test: ATG_RXRb_TRANS: Attagene TRANS-FACTORIAL HepG2 Assay for human Retinoid X Receptor beta (RXRb) (AID 2283013; active means hit-call score of the fitted dose curve at least 0.9, where 1 is the maximum)
human Retinoid X Receptor beta (RXRb), RXRB (gene 6257), sequence (P28702 whole entry, looked up, the tested form may be a part): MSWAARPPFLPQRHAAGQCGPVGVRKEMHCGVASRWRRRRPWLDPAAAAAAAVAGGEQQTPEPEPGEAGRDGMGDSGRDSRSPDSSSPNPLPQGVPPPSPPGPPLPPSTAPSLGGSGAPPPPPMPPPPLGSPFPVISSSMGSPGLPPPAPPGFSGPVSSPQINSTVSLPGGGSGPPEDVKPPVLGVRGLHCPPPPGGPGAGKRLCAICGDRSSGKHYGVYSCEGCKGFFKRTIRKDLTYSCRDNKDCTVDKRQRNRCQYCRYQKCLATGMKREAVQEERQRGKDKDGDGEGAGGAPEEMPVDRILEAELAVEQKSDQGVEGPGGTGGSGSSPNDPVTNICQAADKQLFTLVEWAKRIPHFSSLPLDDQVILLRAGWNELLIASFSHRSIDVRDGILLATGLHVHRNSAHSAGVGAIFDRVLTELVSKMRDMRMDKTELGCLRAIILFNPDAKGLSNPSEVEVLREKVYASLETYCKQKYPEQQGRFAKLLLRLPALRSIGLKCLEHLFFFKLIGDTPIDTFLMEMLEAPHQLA
How it was run: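 After a 24 h incubation with test chemical, transfected HepG2 cells carrying NR-Gal4 fusions and GAL4-UAS reporter transcription units yield RNA whose reporter cDNA is FAM-labelled, HpaI-cut and sized by capillary electrophoresis; increases over DMSO are scored.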

[8] = target: human Thyroid Receptor alpha (THRa1), THRA (gene 7067) (UniProt P10827); test: ATG_THRa1_TRANS: Attagene TRANS-FACTORIAL HepG2 Assay for human Thyroid Receptor alpha (THRa1) (AID 2283014; active means hit-call score of the fitted dose curve at least 0.9, where 1 is the maximum)
human Thyroid Receptor alpha (THRa1), THRA (gene 7067), sequence (P10827 whole entry, looked up, the tested form may be a part): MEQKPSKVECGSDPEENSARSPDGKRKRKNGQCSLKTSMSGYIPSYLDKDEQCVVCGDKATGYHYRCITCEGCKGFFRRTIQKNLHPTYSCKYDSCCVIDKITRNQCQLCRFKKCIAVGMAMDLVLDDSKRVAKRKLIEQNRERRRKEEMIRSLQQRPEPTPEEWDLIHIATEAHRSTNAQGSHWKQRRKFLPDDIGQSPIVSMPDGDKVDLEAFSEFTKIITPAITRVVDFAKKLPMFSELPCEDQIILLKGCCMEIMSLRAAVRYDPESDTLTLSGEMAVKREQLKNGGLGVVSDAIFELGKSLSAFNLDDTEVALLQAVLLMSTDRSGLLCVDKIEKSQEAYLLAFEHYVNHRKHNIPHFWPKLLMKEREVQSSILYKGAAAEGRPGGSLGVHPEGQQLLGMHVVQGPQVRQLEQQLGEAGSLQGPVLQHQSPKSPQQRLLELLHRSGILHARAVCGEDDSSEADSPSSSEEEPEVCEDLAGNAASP
How it was run: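 Measured here is mRNA from a GAL4-UAS reporter in transfected HepG2 cells carrying a Gal4-fused receptor, 24 h post-dose. DMSO served as negative control and baseline.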

[9] = read-out: E-selectin (Homo sapiens) (UniProt P16581); test: BSK_3C_Eselectin: BioMAP Diversity Plus: 3C Assay for Eselectin Biomarker Activity (AID 2283015); conditions: primary human endothelial cells (HUVEC); actives raise or lower the signal;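 further: cell surface E-selectin protein quantified by ELISA 24 h after dosing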
How it was run: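 Endpoint derived by bidirectional fitting against DMSO vehicle; signal is ELISA-detected E-selectin from primary HUVEC at 24 h post-dosing, with parallel SRB staining (0.1% SRB, 560 nm) flagging cytotoxicity.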

[10] = read-out: Interleukin-1 alpha (IL1a), IL1A (gene 3552); test: BSK_BE3C_IL1a: BioMAP Diversity Plus: BE3C Assay for Interleukin-1 alpha (IL1a) Biomarker Activity (AID 2283016); conditions: primary human bronchial epithelial cells; actives raise or lower the signal
How it was run: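 Measured in human lung primary bronchial epithelial cells: IL-1a by ELISA at 24 h after dosing, with bidirectional fitting against DMSO.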

[11] = read-out: Monocyte Chemoattractant Protein-1 (MCP1), CCL2 (gene 6347); test: BSK_3C_MCP1: BioMAP Diversity Plus: 3C Assay for Monocyte Chemoattractant Protein-1 (MCP1) Biomarker Activity (AID 2283017); conditions: primary human endothelial cells (HUVEC); actives raise or lower the signal
How it was run: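 Using human vascular primary endothelium, researchers measured MCP-1 by ELISA 24 h after treatment, with DMSO serving as negative control for bidirectional fitting.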

[12] = read-out: Monocyte Chemoattractant Protein-1 (MCP1), CCL2 (gene 6347); test: BSK_4H_MCP1: BioMAP Diversity Plus: 4H Assay for Monocyte Chemoattractant Protein-1 (MCP1) Biomarker Activity (AID 2283018); conditions: primary human endothelial cells (HUVEC); actives raise or lower the signal
How it was run: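 Primary human umbilical vein endothelium is exposed to chemical for 24 h before MCP-1 is assayed by ELISA. Concentration-response fitted bidirectionally relative to DMSO.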

[13] = read-out: Human Leukocyte Antigen - DR isotype (HLADR), HLA-DRA (gene 3122); test: BSK_3C_HLADR: BioMAP Diversity Plus: 3C Assay for Human Leukocyte Antigen - DR isotype (HLADR) Biomarker Activity (AID 2283019); conditions: primary human endothelial cells (HUVEC); actives raise or lower the signal;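 on outcome: ELISA of cell-surface HLA-DR on HUVEC 24 h after dosing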
How it was run: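 Compound added to primary HUVEC cultures, 24 h incubation, then HLA-DR determined by ELISA; endpoint derived by bidirectional fitting relative to DMSO negative control.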

[14] = read-out: Interleukin-8 (IL8), CXCL8 (gene 3576); test: BSK_3C_IL8: BioMAP Diversity Plus: 3C Assay for Interleukin-8 (IL8) Biomarker Activity (AID 2283020); conditions: primary human endothelial cells (HUVEC); actives raise or lower the signal
How it was run: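 Using DMSO-treated wells as the baseline, bidirectional curve fitting was applied to ELISA-measured IL-8 from human umbilical vein endothelial cultures sampled 24 h after compound addition.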

[15] = target: human Peroxisome Proliferator-activated Receptor delta (PPARd), PPARD (gene 5467) (UniProt Q03181); test: ATG_PPARd_TRANS: Attagene TRANS-FACTORIAL HepG2 Assay for human Peroxisome Proliferator-activated Receptor delta (PPARd) (AID 2283002; active means hit-call score of the fitted dose curve at least 0.9, where 1 is the maximum)
human Peroxisome Proliferator-activated Receptor delta (PPARd), PPARD (gene 5467), sequence (Q03181 whole entry, looked up, the tested form may be a part): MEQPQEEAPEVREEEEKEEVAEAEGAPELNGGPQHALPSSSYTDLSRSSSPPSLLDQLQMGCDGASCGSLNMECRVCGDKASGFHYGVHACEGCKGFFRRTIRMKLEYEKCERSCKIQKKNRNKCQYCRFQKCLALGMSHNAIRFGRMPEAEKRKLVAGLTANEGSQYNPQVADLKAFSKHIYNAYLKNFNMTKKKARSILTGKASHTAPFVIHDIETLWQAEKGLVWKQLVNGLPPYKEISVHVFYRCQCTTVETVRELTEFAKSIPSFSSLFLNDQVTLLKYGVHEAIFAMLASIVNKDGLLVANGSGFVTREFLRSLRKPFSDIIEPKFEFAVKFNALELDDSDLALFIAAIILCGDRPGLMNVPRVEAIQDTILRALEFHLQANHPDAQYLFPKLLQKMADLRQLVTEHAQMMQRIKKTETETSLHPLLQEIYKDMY
How it was run: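 HepG2 cells transiently transfected with GAL4-UAS multiplexed reporter units driven by exogenous chimeric NR-GAL4 proteins; 24 h compound exposure. Reporter mRNA measured by RT-PCR, 6-FAM primer extension, HpaI digestion and capillary electrophoresis; gain of signal fitted relative to DMSO.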

[16] = target: human RAR-related Orphan Receptor gamma (RORg), RORC (gene 6097) (UniProt P51449); test: ATG_RORg_TRANS: Attagene TRANS-FACTORIAL HepG2 Assay for human RAR-related Orphan Receptor gamma (RORg) (AID 2283011; active means hit-call score of the fitted dose curve at least 0.9, where 1 is the maximum)
human RAR-related Orphan Receptor gamma (RORg), RORC (gene 6097), sequence (P51449 whole entry, looked up, the tested form may be a part): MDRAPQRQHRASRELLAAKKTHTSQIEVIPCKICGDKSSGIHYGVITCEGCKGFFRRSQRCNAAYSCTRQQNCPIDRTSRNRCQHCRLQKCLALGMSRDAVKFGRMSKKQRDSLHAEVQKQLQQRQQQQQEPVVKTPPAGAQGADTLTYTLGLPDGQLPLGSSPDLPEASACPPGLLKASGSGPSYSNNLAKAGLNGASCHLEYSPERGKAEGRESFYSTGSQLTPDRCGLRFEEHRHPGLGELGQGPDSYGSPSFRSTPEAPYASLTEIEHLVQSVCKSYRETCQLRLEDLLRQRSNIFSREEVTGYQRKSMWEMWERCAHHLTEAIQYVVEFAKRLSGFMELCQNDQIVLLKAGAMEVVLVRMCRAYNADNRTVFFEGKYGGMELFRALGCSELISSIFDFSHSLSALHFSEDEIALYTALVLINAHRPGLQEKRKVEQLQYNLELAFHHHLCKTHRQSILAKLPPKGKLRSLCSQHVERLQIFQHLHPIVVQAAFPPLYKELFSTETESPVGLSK
How it was run: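 Chimeric RORg-Gal4 transactivation in transfected HepG2; 24 h exposure; RT-PCR/capillary electrophoresis readout of reporter mRNA, DMSO baseline.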

E-selectin (Homo sapiens), sequence (P16581 whole entry, looked up): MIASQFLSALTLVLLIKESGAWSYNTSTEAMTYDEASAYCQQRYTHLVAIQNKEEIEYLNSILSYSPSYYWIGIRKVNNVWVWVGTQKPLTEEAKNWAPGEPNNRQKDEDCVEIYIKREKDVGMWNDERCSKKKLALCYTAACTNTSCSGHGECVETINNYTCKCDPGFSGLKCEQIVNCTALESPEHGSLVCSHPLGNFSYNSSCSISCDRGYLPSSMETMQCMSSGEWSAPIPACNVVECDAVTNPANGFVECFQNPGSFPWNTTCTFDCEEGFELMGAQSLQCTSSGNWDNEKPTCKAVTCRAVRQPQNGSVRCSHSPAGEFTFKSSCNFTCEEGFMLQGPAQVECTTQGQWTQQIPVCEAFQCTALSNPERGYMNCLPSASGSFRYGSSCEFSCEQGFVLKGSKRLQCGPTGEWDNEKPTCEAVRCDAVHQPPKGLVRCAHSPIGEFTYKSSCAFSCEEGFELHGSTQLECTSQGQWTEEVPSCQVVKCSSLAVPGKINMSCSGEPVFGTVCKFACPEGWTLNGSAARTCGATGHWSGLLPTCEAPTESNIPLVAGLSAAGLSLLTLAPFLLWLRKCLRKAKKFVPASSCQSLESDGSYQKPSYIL

Q: Which outcome [1] does the source give for `BrC1CCC(Br)C(Br)CCC(Br)C(Br)CCC1Br` (stereo unspecified) here?
A: inactive

Q: And the AC50 [2]?
A: 4.72 µM (active)

Q: And the outcome [3]?
A: inactive

Q: What about the AC50 [4] of the same molecule?
A: 2.86 µM (active)

Q: And the outcome [5]?
A: inactive

Q: And the outcome [6]?
A: inactive

Q: What about the AC50 [7] of the same molecule?
A: 8.67 µM (active)

Q: And the outcome [8]?
A: inactive

Q: And the outcome [9]?
A: inactive

Q: And the outcome [10]?
A: inactive

Q: And the AC50 [11]?
A: 4.64 µM (active)

Q: What about the AC50 [12] of the same molecule?
A: 1.58 µM (active)

Q: What about the AC50 [13] of the same molecule?
A: 3.33 µM (active)

Q: And the AC50 [14]?
A: 4.7 µM (active)

Q: With `CC(=O)O[C@H](CC(=O)[O-])C[N+](C)(C)C` as the molecule, how does the outcome [15] read?
A: inactive

Q: And the outcome [3]?
A: inactive

Q: And the outcome [8]?
A: inactive

Q: For `FC1(F)C(F)(F)C(F)(F)C2(F)C(F)(C1(F)F)C(F)(F)C(F)(F)C1(F)C(F)(F)C(F)(F)C(F)(F)C(F)(F)C12F` (stereo unspecified), which outcome [15] is on record?
A: inactive

Q: And the outcome [4]?
A: inactive

Q: What about the outcome [8] of the same molecule?
A: inactive

Q: For `CC(C)Oc1ccccc1O`, which outcome [1] is on record?
A: inactive

Q: What about the outcome [2] of the same molecule?
A: inactive

Q: And the outcome [3]?
A: inactive

Q: And the AC50 [4]?
A: 27.4 µM (active)

Q: What about the outcome [5] of the same molecule?
A: inactive

Q: And the outcome [6]?
A: inactive

Q: What about the outcome [8] of the same molecule?
A: inactive

Q: What about the outcome [9] of the same molecule?
A: inactive

Q: And the outcome [10]?
A: inactive

Q: And the outcome [11]?
A: inactive

Q: And the outcome [12]?
A: inactive

Q: What about the outcome [13] of the same molecule?
A: inactive

Q: What about the outcome [14] of the same molecule?
A: inactive

Q: For `OCCCCCO`, which outcome [15] is on record?
A: inactive

Q: What about the outcome [4] of the same molecule?
A: inactive

Q: And the outcome [8]?
A: inactive

Q: With `CC(=O)/C=C/C1=C(C)CCCC1(C)C` as the molecule, how does the outcome [1] read?
A: inactive

Q: And the outcome [2]?
A: inactive

Q: What about the AC50 [3] of the same molecule?
A: 21.1 µM (active)

Q: What about the AC50 [4] of the same molecule?
A: 2.3 µM (active)

Q: What about the outcome [6] of the same molecule?
A: inactive

Q: What about the AC50 [7] of the same molecule?
A: 80 µM (active)

Q: And the outcome [8]?
A: inactive

Q: And the outcome [9]?
A: inactive

Q: What about the outcome [10] of the same molecule?
A: inactive

Q: And the outcome [11]?
A: inactive

Q: And the outcome [12]?
A: inactive

Q: And the outcome [13]?
A: inactive

Q: And the outcome [14]?
A: inactive

Q: Which outcome [15] does the source give for `COC(=O)OC` here?
A: inactive

Q: And the outcome [4]?
A: inactive

Q: And the outcome [16]?
A: inactive

Q: And the outcome [6]?
A: inactive

Q: What about the outcome [7] of the same molecule?
A: inactive

Q: For `CC(=O)O[C@]1(C(C)=O)CC[C@H]2[C@@H]3C[C@H](C)C4=CC(=O)CC[C@]4(C)[C@H]3CC[C@@]21C`, which outcome [1] is on record?
A: inactive

Q: What about the outcome [2] of the same molecule?
A: inactive

Q: And the AC50 [6]?
A: 2.91 µM (active)

Q: What about the AC50 [7] of the same molecule?
A: 2.34 µM (active)

Q: What about the outcome [9] of the same molecule?
A: inactive

Q: And the outcome [10]?
A: inactive

Q: And the outcome [11]?
A: inactive

Q: What about the outcome [12] of the same molecule?
A: inactive

Q: And the AC50 [13]?
A: 10 µM (active)

Q: What about the outcome [14] of the same molecule?
A: inactive

Q: With `O=[N+]([O-])c1cc(C(F)(F)F)ccc1Cl` as the molecule, how does the outcome [1] read?
A: inactive

Q: And the outcome [2]?
A: inactive

Q: What about the outcome [3] of the same molecule?
A: inactive

Q: What about the outcome [4] of the same molecule?
A: inactive

Q: What about the outcome [9] of the same molecule?
A: inactive

Q: What about the outcome [10] of the same molecule?
A: inactive

Q: What about the outcome [11] of the same molecule?
A: inactive

Q: What about the outcome [12] of the same molecule?
A: inactive

Q: And the outcome [13]?
A: inactive

Q: What about the outcome [14] of the same molecule?
A: inactive

Q: Which results are given for `CCCCC(CC)COCCC#N` (stereo unspecified)?
A: outcome [1]: inactive; AC50 [2]: 20 µM (active); outcome [4]: inactive; outcome [16]: inactive; outcome [6]: inactive; AC50 [7]: 51.1 µM (active); outcome [9]: inactive; outcome [10]: inactive; AC50 [11]: 20 µM (active); outcome [12]: inactive; AC50 [13]: 20 µM (active); outcome [14]: inactive
